Measurements published in PubChem BioAssay AID493168 (National Center for Advancing Translational Sciences (NCATS), 2011).
Inconclusive results are not listed. The source made the active and inactive calls. Calls come from the whole dose curve; as a rule, active = well fitted inhibition curve with a large enough effect; inconclusive = small, poorly fitted or top-dose-only effect, or effect the other way; inactive = flat fitted curve, though single readings scatter.

Biological target: Ubiquitin carboxyl-terminal hydrolase 2 (Homo sapiens) (UniProt O75604)
Sequence (O75604 whole entry, looked up): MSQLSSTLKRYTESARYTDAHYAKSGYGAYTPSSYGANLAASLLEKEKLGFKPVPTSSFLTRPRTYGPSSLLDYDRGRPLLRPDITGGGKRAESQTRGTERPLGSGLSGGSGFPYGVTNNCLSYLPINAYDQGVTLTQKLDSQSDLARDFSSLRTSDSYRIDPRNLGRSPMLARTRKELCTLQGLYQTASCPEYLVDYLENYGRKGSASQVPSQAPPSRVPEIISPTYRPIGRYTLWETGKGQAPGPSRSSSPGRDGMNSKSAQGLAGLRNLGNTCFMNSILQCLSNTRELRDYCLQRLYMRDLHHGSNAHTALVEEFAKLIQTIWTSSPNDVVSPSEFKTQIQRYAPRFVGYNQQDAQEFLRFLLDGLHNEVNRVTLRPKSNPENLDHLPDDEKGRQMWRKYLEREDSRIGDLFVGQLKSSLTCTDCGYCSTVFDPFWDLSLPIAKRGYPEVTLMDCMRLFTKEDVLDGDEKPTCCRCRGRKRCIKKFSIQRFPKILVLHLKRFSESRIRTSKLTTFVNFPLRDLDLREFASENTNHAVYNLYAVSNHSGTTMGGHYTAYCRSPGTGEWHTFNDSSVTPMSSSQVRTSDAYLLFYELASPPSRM
Experiment: Confirmation Assay for Inhibitors of Ubiquitin-specific Protease USP2a Using CHOP2 as the Reporter; note: nearly all actives have a fitted effect of over 55% in size;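 for activity change, negative = inhibition: plate controls were DMSO wells for no effect and full inhibition by NEM control for full effect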
Settings: USP2 core, Ub-CHOP2 coupled reporter fluorescence; series mostly up to 38.3 µM; activity change, negative = inhibition: at the top concentration
Summary of the method: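 USP2 core (10 nM final) was preincubated with compound for 30 min at RT in Tris-HCl pH 8.0, CaCl2, beta-mercaptoethanol, CHAPS. Ub-CHOP2 and reporter substrate (25 nM final each) were added, and fluorescence (Ex 485/Em 531 nm) was read after 60 min.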
Potency is the fitted concentration of half-maximal effect.

Activity change, negative = inhibition, inactive:
CC(=O)N1c2c(cc(Br)cc2S(=O)(=O)NCc2cccnc2)CC1C (stereo not given) 2.31%
O=C1c2ccccc2CCC12N=NCC2c1ccc(Br)cc1 (stereo not given) -1.61%
O=C(NC1CCCCC1)C(c1ccco1)N(C(=O)c1csnn1)c1cccc(F)c1 (stereo not given) -2.74%
O/N=C/c1ccccc1OCc1ccccc1F 3.9%
Cc1nc2cc3ccccc3cc2c(=O)[nH]1 2.06%
Cc1ccc2[nH]c(C)c(CCNC(=O)c3cc4cc([N+](=O)[O-])ccc4oc3=O)c2c1 -1.5%
COc1ccc(NC(=O)C2CC(=O)OC2c2ccccc2)cc1 (stereo not given) 1.9%
Cc1cc(C(=O)Nc2ccccc2N2CCOCC2)c2ccccc2n1 1.25%
CCOc1ccc(Cn2nnc(C(=O)NCc3ccccc3)c2N)cc1 -2.45%
CCOC(=O)Nc1nnc(CCc2ccccc2)s1 -0.956%
Cc1cc(NC(=O)CN2C(=O)NC3(CCCCC3C)C2=O)no1 (stereo not given) -0.642%
C[C@H](CO)N1C[C@H](C)[C@@H](CN(C)S(=O)(=O)c2cn(C)cn2)Oc2ccc(NC(=O)Cn3cnnn3)cc2C1=O 4.41%
COc1ccc(C(=O)COC(=O)c2ccccc2O)c(OC)c1 -16.9%
O=C(COc1ccccc1)N1CCN(C(=O)Cc2ccccc2)CC1 -1.37%
COC(=O)c1c(N2C(=O)CCC2=O)sc2c1CCCC2 -2.43%
CCOC(=O)c1c(C)[nH]c(C(=O)COC(=O)CSC)c1C 2.27%
COc1cccc(-c2csc3nnc(SCC(=O)NCc4cccs4)n23)c1 -0.609%
CCOc1ccccc1N(CC(=O)NC(C)(C)C)C(=O)c1ccc(CN2CCOCC2)o1 -4.17%
O=C1NC[C@@H](c2ccccc2)OC(=O)[C@@H](Cc2ccc(F)cc2)CC/C=C/C[C@@H]1CC(=O)N(CCO)Cc1ccccc1 1.12%
O=C(Nc1cnn(Cc2ccccc2)c1)c1nc2ncccn2n1 -1.86%
c1coc(CNC2CCCCCCC2)c1 2.9%
Cc1ccc(C(=O)NCc2ccc3c(c2)OCO3)cc1N1CCCC1=O -2.42%
CCOc1ccc(CCn2c(-c3ccco3)nc3ccccc3c2=O)cc1OCC 2.36%
COc1ccc(-n2c(=S)[nH]c3cc(C(=O)Nc4cc(OC)c(OC)c(OC)c4)ccc3c2=O)c(OC)c1 -0.814%
O=C(c1ccc([N+](=O)[O-])cc1)N(Cc1ccc(Cl)cc1)N1C(=O)CCCC1=O -1.63%
Cc1ccc(N(CC(=O)Nc2ccc(S(=O)(=O)N3CCOCC3)cc2)S(C)(=O)=O)cc1C -1.17%
C=CCn1c(O)c(C(CC)=NCCN2CCOCC2)c(=O)[nH]c1=O 5.16%
CCOC(=O)C(=O)Nc1nc(-c2ccc3c(c2)CCN3C(=O)C2CC2)c(C)s1 -0.268%
O=C(CCc1nc(-c2ccccc2F)no1)NC1CCCCCC1 -0.733%
COc1ccc(Cl)cc1S(=O)(=O)Nc1cccc(C(=O)O)c1 0.617%
CC1CCCCN1CCNC(=O)CC1Oc2ccccc2NC1=O (stereo not given) 5.53%
CN(C)S(=O)(=O)c1ccc(C(=O)NCCN=C2NS(=O)(=O)c3ccccc32)cc1 0.266%
COc1cc(C)c(S(=O)(=O)NCc2ccc3c(c2)OCO3)cc1C 5.8%
Cc1ccc(S(=O)(=O)Nc2cc(C)c(O)c(S(=O)(=O)c3ccc(C)cc3)c2)cc1 5.44%
Cc1cccc(-c2nnc3n2N=C(c2ccc(Br)cc2)CS3)c1 4.34%

Potency, active:
O=c1[nH]c(=S)[nH]c2c1C(c1ccc(Br)cc1)c1c([nH]c(=S)[nH]c1=O)O2 9.27 µM
O=C(COC(=O)c1ccc(NS(=O)(=O)c2cccs2)cc1)Nc1nc2c(F)c(F)c(F)cc2s1 6.56 µM
Cc1cc(/C=C2\C(=N)N3N=C(c4ccco4)SC3=NC2=O)c(C)n1Cc1ccccc1 16.5 µM
C/C(=N/NC(=O)c1cc2ccccc2cc1O)C1C(=O)c2ccccc2C1=O 5.85 µM
Cn1c(=O)c(C(=O)Nc2ccccc2S(N)(=O)=O)c(O)c2ccccc21 14.7 µM
